This is an account of results in PubChem BioAssay AID1950 (The Scripps Research Institute Molecular Screening Center, 2009).

Screen size: about 300,000 compounds; about 1,000 (0.33%) were called active. Rule as the data show it: active = inhibition above about 28%; inactive = the rest. Only a selection was taken, and actives are over-represented in it overall.

Usually inhibition stands for the drop in the measured response relative to a control, in per cent.

The subject of this assay is EBNA-1 (Epstein-Barr virus nuclear antigen 1), Human herpesvirus 4. In words: blockers of EBV EBNA-1 binding to DNA – biochemical, fluorescence polarization, primary screen (AID 1950). The note with it: EBNA-1 DNA binding, at 14.8 µM, active compounds read high.
As for `O=C(NCCOc1cccnc1)c1ccc(OC2CCN(Cc3ccccn3)CC2)cc1`, the inhibition is 6.33% (inactive). The value for `CCN(CC)Cc1csc2ccc(Br)cc12` was 5.3% (inactive).

For the compound `CN(C)[C@@H]1C(=O)C(C(N)=O)=C(O)[C@@]2(O)C(=O)C3=C(O)c4c(O)ccc(Cl)c4[C@@H](O)[C@H]3C[C@@H]12`, the inhibition was 14.1% (inactive). For `O=C(OCC1O[C@@H](OC(=O)c2cc(O)c(O)c(O)c2)[C@@H](OC(=O)c2cc(O)c(O)c(O)c2)[C@@H](OC(=O)c2cc(O)c(O)c(O)c2)[C@@H]1OC(=O)c1cc(O)c(O)c(O)c1)c1cc(O)c(O)c(O)c1` (stereo partly specified), the inhibition was 36.5% (active). Take `COc1ccc2c(c1)C(C)=CC(C)(C)N2C(=O)CNCc1ccc2c(c1)OCO2`: the inhibition is 3.99% (inactive). `Cc1cccc(N(CC(=O)Nc2ccc(-c3nc4ccc(C)cc4s3)cc2)S(C)(=O)=O)c1`: the inhibition was 46.6% (active).

Turning to `COc1ccc(NC2CCCN(C(=O)c3ccncc3)C2)cc1` (stereo unspecified), the inhibition is 5.52% (inactive). With `COc1ccc(-c2cc(=O)oc3cc(OCC(=O)N(C)C4CCS(=O)(=O)C4)ccc23)cc1` (stereo unspecified) the figure was -3.28% (inactive); with `Nc1nc(SCC(=O)Nc2ccc(Cl)cc2C(F)(F)F)n[nH]1`, -6.65% (inactive); with `CC(C)c1ccc(NC(=S)NC2CC3C=CC2C3)cc1` (stereo unspecified), -1.5% (inactive). With `COc1ccc2nc(SCc3ccccc3)nc(C)c2c1` the figure was 11.4% (inactive).

Consider `Cc1ccc(NS(=O)(=O)c2ccc3c(c2)n(C)c(=O)c(=O)n3C)c(C)c1`, for which the inhibition is -9.29% (inactive). `O=C(NCc1ccccc1)C1=C[C@@H](c2ccccc2)C[C@@H](OCCCCO)O1`: the inhibition is -2.36% (inactive). `CSc1nnc(SCc2nc3sc(C(=O)O)c(C)c3c(=O)[nH]2)s1`: the inhibition was 4.86% (inactive). `COC(=O)C1=CN(Cc2ccc(OC)cc2)C=C(C(=O)OC)C1c1ccc(O)c(OC)c1`: the inhibition is 28.7% (active). The value for `CC(=O)c1cc2c(cc1NC(=O)Cn1nc(-c3ccc(F)cc3)ccc1=O)OCO2` was -3.93% (inactive). Take `Cc1cccc(C(=O)OCC(=O)Nc2sc3c(c2C#N)CCC3)c1`: the inhibition was 3.25% (inactive). With `CCOc1ccc(C(=O)Nc2ccncc2)cc1` the figure was -2.27% (inactive).

Regarding `COC(=O)c1ccccc1NC(=O)CSc1nc2c(c(=O)[nH]1)CCC2`, the inhibition is -3.59% (inactive). With `C/C(=N\NC(=S)NCc1ccccc1)c1ccc(Cl)cc1` the figure was -0.89% (inactive); with `CCC(=O)Nc1ccc(S(=O)(=O)NCC2CCCO2)cc1` (stereo unspecified), 4.88% (inactive). With `COc1ccc(C(=O)CSc2nnc(NC(=O)C3CC(=O)N(c4cccc(OC)c4)C3)s2)cc1` (stereo unspecified) the figure was 51.4% (active).

On to `C/C(=N\OCC(=O)O)c1ccc(Cl)cc1`, for which the inhibition was 8.77% (inactive). On to `CC(=O)C1=C(O)C(=O)N(c2ccc(Br)cc2)C1c1ccc([N+](=O)[O-])cc1` (stereo unspecified), for which the inhibition is -5.58% (inactive). With `O=[N+]([O-])c1cc(S(=O)(=O)Nc2cccc(Cl)c2)ccc1N=Nc1c(O)[nH]c2ccccc12` the figure was -1.48% (inactive); with `N#Cc1nc(N)nc(N(c2ccccc2)c2ccccc2)n1`, 32.2% (active); with `Cc1[nH]c(C)c(S(=O)(=O)N2CCC(C)CC2)c1C(=O)N1CCCC1`, 14.2% (inactive).

Turning to `O=C(Nc1ccc(C2CC2(Cl)Cl)cc1)c1cccc([N+](=O)[O-])c1` (stereo unspecified), the inhibition was -4.52% (inactive). With `CCOc1ccc(C(=O)NC(=S)Nc2ccc(NC(=O)C(C)C)cc2)cc1[N+](=O)[O-]` the figure was 43.3% (active); with `CC(=O)N(C)c1ccc(NC(=O)C(F)(F)F)cc1`, -11.5% (inactive).

Take `Oc1cccc2ccc(/C=C/c3ccc(Br)s3)nc12`: the inhibition was 7.77% (inactive). `CCCS(=O)(=O)Nc1ccc(-c2cn3c(n2)SCC3)cc1`: the inhibition is -2.75% (inactive).

On to `CCCn1nnnc1NCc1ccc(CC)cc1`, for which the inhibition was 10.3% (inactive). For `CCOc1cccc(SCc2noc(C(=O)NC(C)C)c2C(=O)O)c1`, the inhibition was 29.7% (active). The value for `COc1ccccc1NC(=O)CSc1nc2sc3c(c2c(=O)n1-c1ccccc1)CCN(C)C3` was -6.51% (inactive); that for `CC(=O)NC(CC(=O)Nc1nc(-c2ccccc2)c(C(C)=O)s1)c1ccccc1` (stereo unspecified) was 6.2% (inactive); that for `CCC(=O)Nc1ccc(S(=O)(=O)Nc2c(NC)c3ccccc3oc2=O)cc1` was 8.74% (inactive).

Take `CCNS(=O)(=O)c1ccc(CCC(=O)N2CCN(c3cc(Cl)ccc3C)CC2)cc1`: the inhibition is -2.62% (inactive). With `O=C(CC(=O)N/N=C\c1cccc(Cl)c1Cl)NCc1ccccc1` the figure was 0.69% (inactive). The value for `Cc1cc(Nc2ccc(Br)cc2)nc2ccccc12` was -8.6% (inactive).

For `CCOc1ccc(NC(=O)c2ccc(NC(=O)COC(=O)c3ccc(NC(=O)CC#N)cc3)cc2)cc1`, the inhibition is 31.4% (active). With `C=CCN(C(=O)Nc1ccc2oc(C)nc2c1)c1ccccc1` the figure was 14.4% (inactive); with `CCOc1ccc(C(=O)NC(=S)Nc2ccc(N3CCOCC3)c(Cl)c2)cc1[N+](=O)[O-]`, 7.49% (inactive); with `COc1ccc(C(C[N+](=O)[O-])n2nc(C)cc2C)cc1` (stereo unspecified), 11% (inactive).

With `Cc1ccc2nc(-c3ccc(NC(=O)CN(C)S(=O)(=O)c4ccccc4)cc3)sc2c1`, the inhibition was 72.6% (active). Consider `Oc1ccccc1CNc1ncc(Br)cc1Br`, for which the inhibition is -8.83% (inactive). `O=C(N/N=C/c1ccc(O)cc1)/C(=C/c1ccc([N+](=O)[O-])cc1)NC(=O)c1ccccc1`: the inhibition is 11.3% (inactive). As for `CCOc1cc(C2C(C(=O)c3ccco3)=C(O)C(=O)N2Cc2ccccc2)ccc1O` (stereo unspecified), the inhibition was 1.15% (inactive).

Turning to `O=C(CCCn1c(SCC(=O)c2ccccc2)nc2ccccc2c1=O)NCC1CCCO1` (stereo unspecified), the inhibition is 1.63% (inactive). With `N#Cc1ccc(N2Cc3ccccc3/C2=N/C(=O)Nc2ccc(Cl)cc2)cc1` the figure was 73.5% (active). With `CCc1ccccc1NC(=O)c1ccc2snnc2c1` the figure was -10.4% (inactive); with `CCN(CC)CCN1C(=O)C2C(C(=O)Nc3ccc(Br)cc3)C3C=CC2(O3)C1C(=O)NC1CCCCC1` (stereo unspecified), 5.67% (inactive); with `COc1ccc(-c2nn(-c3ccccc3)cc2/C=C2/SC(=S)N(CCCC(=O)O)C2=O)c(C)c1`, 5.71% (inactive). `Cc1cccc(-n2c(=O)c3c(C)c(C)sc3n(CC(N)=O)c2=O)c1`: the inhibition was -0.9% (inactive). The value for `COc1ccc(-c2ccc(Nc3ccc(S(=O)(=O)N4CCCC4)cc3)nn2)cc1OC` was 61.7% (active); that for `CN(C)CCOc1cccc(Br)c1` was 2.94% (inactive). The value for `CCc1ccc(NC(=O)Nc2ccncc2)cc1` was -0.73% (inactive).

As to `Cc1ccc(-n2c(C)cc(/C=C(\C#N)C(=O)NCC3CCCO3)c2C)cc1` (stereo unspecified), the inhibition was 7.66% (inactive). The value for `O=C(CN1CCCCC1)N1c2ccccc2Sc2ccc(C(F)(F)F)cc21` was -8.22% (inactive); that for `CCOC(=O)Cc1csc(NC(=O)COc2ccc3c(C)cc(=O)oc3c2)n1` was -2.07% (inactive); that for `Nc1nnc(SCC(=O)Nc2ccc3nc(SCC(=O)Nc4ccccc4)sc3c2)s1` was 45.6% (active). With `COc1ccc(Cc2nnc(NC(=O)c3ccc(OC)cc3OC)s2)cc1` the figure was -11.6% (inactive); with `COc1ccc(S(=O)(=O)NC(C)C(=O)N2CCCCCC2)cc1` (stereo unspecified), 2.58% (inactive); with `CCn1c(/C=C/Nc2ccccc2)[n+](CC)c2ccc(C(=O)OCC(F)(F)F)cc21`, -1.72% (inactive).

For `Cc1cc(C)cc(NC(=O)NCc2ccccn2)c1`, the inhibition was -7.86% (inactive). With `CCOc1ccc(-c2cn(S(=O)(=O)c3cccc4nsnc34)nc2N)cc1` the figure was 3.63% (inactive); with `Cc1ccc(-c2nn(-c3ccccc3)cc2/C=C2\SC(=S)N(CCCCCC(=O)O)C2=O)o1`, 29.3% (active); with `COc1ccc(CCNC(=O)C2CCCN2C(=O)Nc2ccccc2)cc1OC` (stereo unspecified), 2.79% (inactive).

As for `Cc1cc2oc(=O)cc(CN(C)Cc3ccc(OC(F)F)cc3)c2cc1Cl`, the inhibition is 2.59% (inactive). `CCc1ccccc1OCC(=O)Nc1ccc2c(c1)OCCO2`: the inhibition is -5.94% (inactive). With `O=C(COc1ccc(/C=N/NC(=O)c2ccc(O)cc2)cc1)Nc1ccc([N+](=O)[O-])cc1` the figure was 52.6% (active). Regarding `CCCCNC(=O)CCn1nc(-c2ccc(Cl)cc2)ccc1=O`, the inhibition is -9.91% (inactive). Regarding `O=c1o[nH]c(-c2ccccc2)c1N=Nc1c(F)cccc1Cl`, the inhibition was -1.23% (inactive). The value for `N=c1n(Cc2ccc(Cl)cc2)c2ccccc2n1CC(O)c1ccco1` (stereo unspecified) was -2.62% (inactive); that for `CCN(CC)c1ccc2cc(C(N)=O)/c(=N\NC(=O)c3ccncc3)oc2c1` was 9.01% (inactive); that for `Cc1cccc(C(=O)Nc2ccc3c(c2)C(=O)N(CC(C)C)C3=O)c1` was -2.99% (inactive). The value for `O=C(COc1ccc([N+](=O)[O-])cc1)Nc1cccc(C(=O)Nc2ccccc2C(=O)O)c1` was 8.21% (inactive). With `Cc1ccccc1CCN(CC(=O)NC1CCCCC1)C(=O)c1csnn1` the figure was 3.08% (inactive); with `Cc1cccc(N=Nc2c(C)[nH]n(-c3ccccc3)c2=O)c1`, -10.4% (inactive); with `Cc1ccc(OCCC(=O)OCC(=O)N2c3ccccc3NC(=O)C2(C)C)cc1`, -1.98% (inactive). Regarding `COc1ccc(/C=C2\SC(=S)N(CCCC(=O)NC3CCCC3)C2=O)cc1OC`, the inhibition is -4.95% (inactive). For `COc1ccc(CNc2nc3c(c(=O)[nH]c(=O)n3C)n2Cc2ccccc2)cc1`, the inhibition was 28.1% (active).

`NC(=O)c1ccc(NC(=O)COC(=O)c2ccc([N+](=O)[O-])cc2)cc1`: the inhibition was 7.68% (inactive). Take `NC(=O)Cn1nc([N+](=O)[O-])nc1Oc1ccc(Br)cc1`: the inhibition is 4.94% (inactive). With `OC(COc1ccc(CN2CCSCC2)cc1)CN1CCCCC1` (stereo unspecified) the figure was 3.92% (inactive). Turning to `CCOc1ccc(OCC)c(NC(=O)C(NS(=O)(=O)c2ccc3c(c2)oc(=O)n3C)C(C)C)c1` (stereo unspecified), the inhibition was 38% (active). The value for `O=C(Nc1ccccc1F)c1ccc(Cn2cc(Br)cn2)cc1` was -6.22% (inactive); that for `Cc1ccc(C(=O)NNC(=O)c2cccs2)cc1` was -0.94% (inactive); that for `Cc1ccc2c(C)c(C(=O)N(C)Cc3ccncn3)oc2c1C` was 3.76% (inactive). For `CC(=O)c1c(C)[nH]c(C(=O)OCC(=O)Nc2sc3c(c2C#N)CCCC3)c1C`, the inhibition is 42.2% (active). Consider `O=C(Cn1c(NCCO)nc2ccccc21)c1ccc(Cl)cc1Cl`, for which the inhibition was -13.3% (inactive).
